# Source: PubChem BioAssay (EPA / NIEHS)
# “And” between values parts separate entries of the source, which are not always exact repeats. Equal values may be shown once. Results filed as inconclusive are left out. Some compounds were tested as several samples or in several runs, with calls that do not always agree. The source made the active and inactive calls. The calls were made as follows, unless noted: active = hit-call score of the fitted dose curve at least 0.9, where 1 is the maximum; inactive = score below 0.9.
# How the values were obtained:
# [1] = IUF_NPC1b_proliferation_BrdU_72hr: Leibniz Research Institute for Environmental Medicine (IUF) 72-hour Neural Progenitor Cell Bromodeoxyuridine (BrdU) Proliferation Assay (NPC1b) (AID 2284207)
# Summary of the method: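 Human fetal cortex-derived (GW 16-19) neural progenitor spheres, 0.25-0.35 mm, one per well in EGF/FGF proliferation medium, exposed to compound for 72 h at 37C, pH 7.2-7.6. BrdU incorporation over the final 16 h read by luminescence ELISA, relative to DMSO.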
# [2] = IUF_NPC1a_proliferation_area_72hr: Leibniz Research Institute for Environmental Medicine (IUF) 72-hour Neural Progenitor Cell Proliferation Area Assay (NPC1a) (AID 2284208)
# Summary of the method: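 Measured in 3D suspension: each well held one primary hNPC sphere grown with EGF and FGF at pH 7.2-7.6. Compound stayed on for 72 h, then area was imaged; spheres lacking growth factors defined reduced proliferation.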
# [3] = IUF_NPC1_viability_72hr: Viability Assessment at 72 hours in the Leibniz Research Institute for Environmental Medicine (IUF) Neural Progenitor Cell Proliferation Assay (NPC1) (AID 2284209)
# Summary of the method: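 Spheres of primary human neural progenitors were plated singly in proliferation medium and treated for 72 h. Mitochondrial reduction of resazurin was then measured by fluorescence and analysed against DMSO controls.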
# [4] = CCTE_Mundy_HCI_Cortical_Synap_Neur_Matur_NeuriteSpotCountPerNeuriteLength: CCTE's Synaptogenesis and Neurite Maturation Assay in rat cortical cells for Neurite Spot Count per Neurite Length, Mundy Lab (AID 2284210)
# Summary of the method: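 Synaptophysin spots per unit neurite length, measured by automated imaging of MAP2/synaptophysin/Hoechst-stained neurons. Cultures from rat cortex received chemical at DIV 7 with media change through DIV 12; glial growth arrested by AraC at DIV 5; DMSO baseline.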
# [5] = CCTE_Mundy_HCI_Cortical_Synap_Neur_Matur_BPCount: CCTE's Synaptogenesis and Neurite Maturation Assay in rat cortical cells for Branch Point Count, Mundy Lab (AID 2284211)
# Summary of the method: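 HCI read-out of branch points from MAP2/synaptophysin/Hoechst immunofluorescence; rat cortical cultures, AraC DIV 5, dosing DIV 7, fixed DIV 12; fit in positive direction vs DMSO baseline.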
# [6] = CCTE_Mundy_HCI_Cortical_NOG_NeuriteCount: CCTE's Neurite Outgrowth Assay in rat cortical cells for Neurite Count, Mundy Lab (AID 2284212);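 also: cells fixed about two days after chemical exposure began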
# Summary of the method: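 Rat cortical primary cells; compound added 2 h post-plating, 1/10 dilution of working solution. Anti-betaIII-tubulin/AF488 ICC; ArrayScan neurite count vs DMSO.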
# [7] = CCTE_Mundy_HCI_Cortical_Synap_Neur_Matur_NeuriteLength: CCTE's Synaptogenesis and Neurite Maturation Assay in rat cortical cells for Neurite Length, Mundy Lab (AID 2284214)
# Summary of the method: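 Cultures of rat primary cortical cells received chemical at DIV 7 and were fixed at DIV 12, after glial arrest with AraC at DIV 5. Neurite length was measured by automated imaging of MAP2 immunofluorescence.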
# [8] = CCTE_Mundy_HCI_Cortical_Synap_Neur_Matur_NeuriteSpotCountPerNeuron: CCTE's Synaptogenesis and Neurite Maturation Assay in rat cortical cells for Neurite Spot Count per Neuron Count, Mundy Lab (AID 2284215)
# Summary of the method: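 Developing rat cortical neurons, with glia suppressed by AraC, are exposed to chemicals from DIV 7 to DIV 12. Automated fluorescence imaging of MAP2-labelled neurites and synaptophysin puncta yields a count per neuron, normalised against DMSO wells.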
# [9] = CCTE_Mundy_HCI_Cortical_Synap_Neur_Matur_SynapseCount: CCTE's Synaptogenesis and Neurite Maturation Assay in rat cortical cells for Synapse Count, Mundy Lab (AID 2284218)
# Summary of the method: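 Cells were plated, allowed 2 hr to attach, treated with AraC at DIV 5, then exposed to chemicals from DIV 7 until DIV 12. After fixation and MAP2/synaptophysin immunolabelling, synapses per neuron were quantified by automated imaging against DMSO.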
# [10] = CCTE_Mundy_HCI_hN2_NOG_NeuriteCount: CCTE's Neurite Outgrowth Assay in human hN2 cells for Neurite Count, Mundy Lab (AID 2284219; active = hit-call score of the fitted dose curve at least 0.9, where 1 is the maximum)
# Summary of the method: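 In this morphology assay, hNP1-derived neurons received test chemical 2 h post-plating and were fixed two days later in warm paraformaldehyde/sucrose containing Hoechst 33342. Neurites, labelled by rabbit anti-βIII-tubulin (1:800) and Alexa Fluor-488 (1:500), were counted automatically.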
# [11] = CCTE_Mundy_HCI_hN2_NOG_NeuriteLength: CCTE's Neurite Outgrowth Assay in human hN2 cells for Neurite Length, Mundy Lab (AID 2284220; active = hit-call score of the fitted dose curve at least 0.9, where 1 is the maximum)
# Summary of the method: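 Plate hNP1-derived neurons, then add chemical 2 h later as a 1/10 dilution. Stain with anti-βIII-tubulin then Alexa Fluor-488 secondary, and image automatically to measure neurite length.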
# [12] = CCTE_Mundy_HCI_hN2_NOG_NeuronCount: CCTE's Neurite Outgrowth Assay in human hN2 cells for Neuron Count, Mundy Lab (AID 2284221; active = hit-call score of the fitted dose curve at least 0.9, where 1 is the maximum)
# Summary of the method: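 Read-out is the number of betaIII-tubulin-positive neurons imaged by automated high-content analysis, with DMSO as negative control.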
# [13] = CCTE_Mundy_HCI_Cortical_Synap_Neur_Matur_NeuriteCount: CCTE's Synaptogenesis and Neurite Maturation Assay in rat cortical cells for Neurite Count, Mundy Lab (AID 2284222);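 as to outcome: exposure from day 7 to day 12 in vitro with readout at day 12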
# Summary of the method: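 Rat cortical neurons, 96-well; AraC DIV 5; chemical + media change DIV 7; end DIV 12. Fix PFA/Hoechst, anti-MAP2 + anti-synaptophysin IF. HCI neurite count vs DMSO baseline.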
# [14] = CCTE_Mundy_HCI_Cortical_Synap_Neur_Matur_CellBodySpotCount: CCTE's Synaptogenesis and Neurite Maturation Assay in rat cortical cells for Cell Body Spot Count, Mundy Lab (AID 2284223)
# Summary of the method: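 Chemicals were applied to AraC-treated rat primary cortical cells at DIV 7 and measured at DIV 12. Fixed cells were labelled for MAP2, synaptophysin and nuclei, and high-content imaging gave cell body synaptophysin spot counts per neuron relative to DMSO.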
# [15] = CCTE_Mundy_HCI_hNP1_Pro_ResponderAvgInten: CCTE's Proliferation Assay in human neuroprogenitor cells, Mundy Lab (AID 2284224; active = hit-call score of the fitted dose curve at least 0.9, where 1 is the maximum;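 also: human neural progenitor cells hNP1 derived from WA09 embryonic stem cells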)
# Summary of the method: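 Proliferation was scored as BrdU labelling intensity in human neural progenitors derived from WA09 embryonic cells, measured 26.25 hours after chemical dosing. Activity was fitted relative to DMSO.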
# [16] = BSK_BT_PBMCCytotoxicity: PBMC Cytotoxicity Assessment in the BioMAP Diversity Plus: BT Assay (AID 2284225); conditions: primary human B cells with PBMC;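 also: PBMC viability measured by Alamar Blue dye reduction fluorescence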
# Summary of the method: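 Viability by Alamar Blue reduction (6 h, ex/em 546/580 nm) after 90 h culture of SEB/TSST-1-activated PBMC (20 ng/mL each) given compound 1 h before activation. DMSO served as baseline for curve fitting.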
# [17] = read-out: Secreted IgG (sIgG), gene 3500; test: BSK_BT_sIgG: BioMAP Diversity Plus: BT Assay for Secreted IgG (sIgG) Biomarker Activity (AID 2284226); conditions: primary human B cells with PBMC
# Summary of the method: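 Cells (B cells with peripheral blood mononuclear cells) are dosed, cultured 24 h, then supernatant IgG is measured by ELISA. DMSO serves as negative control; curves are fitted for signal increase.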
# [18] = BSK_BT_Bcell_Proliferation: Viability Assessment in the BioMAP Diversity Plus: BT Assay for B cell Proliferation (AID 2284227); conditions: primary human B cells with PBMC
# Summary of the method: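 Human B cell/PBMC co-culture; test chemical added; 72 h; TCA fix (10%), 0.1% SRB stain, A560 for total protein as a proliferation read-out; positive-direction fit vs DMSO baseline.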
# [19] = read-out: Interleukin 6 (IL6), IL6 (gene 3569); test: BSK_BT_xIL6: BioMAP Diversity Plus: BT Assay for Interleukin 6 (IL6) Biomarker Activity (AID 2284228); conditions: primary human B cells with PBMC
# Summary of the method: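 IL-6 secretion measured (Luminex xMAP) in human primary B cell + PBMC co-culture at 24 h of chemical exposure; DMSO served as negative control and activity baseline, with curves fitted for increase.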
smiles,measurement,setting,value
CCCSP(=O)(OCC)SCCC,outcome,[1],inactive
same,outcome,[2],inactive
same,outcome,[3],inactive
same,outcome,[4],inactive
same,outcome,[5],inactive
same,outcome,[6],inactive
same,outcome,[7],inactive
same,outcome,[8],inactive
same,outcome,[9],inactive
same,outcome,[10],inactive
same,outcome,[11],inactive
same,outcome,[12],inactive
same,outcome,[13],inactive
same,outcome,[14],inactive
same,outcome,[15],inactive
CSC1=N[C@@](C)(c2ccccc2)C(=O)N1Nc1ccccc1,outcome,[1],inactive
same,outcome,[2],inactive
same,outcome,[3],inactive
same,outcome,[4],inactive
same,outcome,[5],inactive
same,outcome,[6],inactive
same,outcome,[7],inactive
same,outcome,[8],inactive
same,outcome,[9],inactive
same,outcome,[13],inactive
same,outcome,[14],inactive
same,outcome,[15],inactive
CN1COCN(Cc2cnc(Cl)s2)C1=N[N+](=O)[O-],outcome,[1],inactive
same,outcome,[2],inactive
same,outcome,[3],inactive
same,outcome,[4],inactive
same,outcome,[5],inactive
same,outcome,[6],inactive
same,outcome,[7],inactive
same,outcome,[8],inactive
same,outcome,[9],inactive
same,outcome,[13],inactive
same,outcome,[14],inactive
same,outcome,[15],inactive
O=[N+]([O-])c1cc(C(F)(F)F)c(Cl)c([N+](=O)[O-])c1Nc1ncc(C(F)(F)F)cc1Cl,outcome,[1],inactive
same,AC50,[2],7.56 µM (active)
same,AC50,[3],9.47 µM (active)
same,AC50,[4],1.06 µM (active)
same,AC50,[5],934 nM (active)
same,AC50,[6],1.44 µM (active)
same,AC50,[7],924 nM (active)
same,AC50,[8],940 nM (active)
same,AC50,[9],1.06 µM (active)
same,AC50,[13],0.962 µM (active)
same,AC50,[14],1.9 µM (active)
same,AC50,[15],1.89 µM (active)
same,AC50,[16],4.22 µM (active)
same,AC50,[17],282 nM (active)
same,AC50,[18],2.57 µM (active)
same,AC50,[19],3.72 µM (active)
CCOP(=S)(OCC)OC(Cl)C(Cl)(Cl)Cl (stereo unspecified),AC50,[1],1.35 µM (active)
same,outcome,[2],inactive
same,outcome,[3],inactive
same,AC50,[4],16.5 µM (active)
same,outcome,[4],inactive
same,AC50,[5],70.5 µM (active) and 13.3 µM (active)
same,AC50,[6],75.7 µM (active) and 31.8 µM (active)
same,AC50,[7],85.1 µM (active) and 12.1 µM (active)
same,AC50,[8],83.9 µM (active) and 16.2 µM (active)
same,AC50,[9],85.8 µM (active) and 15.9 µM (active)
same,AC50,[13],12.8 µM (active)
same,outcome,[13],inactive
same,AC50,[14],16.7 µM (active)
same,outcome,[14],inactive
same,AC50,[15],50 µM (active) and 75.1 µM (active)
CN(C)[C@@H]1C(=O)C(C(N)=O)=C(O)[C@@]2(O)C(=O)C3=C(O)c4c(O)cccc4[C@@](C)(O)[C@H]3[C@H](O)[C@@H]12,AC50,[1],12.1 µM (active)
same,outcome,[2],inactive
same,outcome,[3],inactive
same,AC50,[4],50 µM (active)
same,AC50,[5],70500 nM (active)
same,outcome,[6],inactive
same,AC50,[7],60900 nM (active)
same,AC50,[8],50000 nM (active)
same,AC50,[9],50 µM (active)
same,AC50,[13],72.5 µM (active)
same,AC50,[14],50 µM (active)
same,AC50,[15],90.6 µM (active)
same,outcome,[16],inactive
same,outcome,[17],inactive
same,outcome,[18],inactive
same,outcome,[19],inactive
